Assay outcomes as filed in PubChem BioAssay.
S1P2 ag: S1P2 receptor agonists, primary screen, cell-based; AID 729, 2007; 97,000 tested, 0.46% active; activation, % at 4.5 µM; Sphingosine 1-phosphate receptor 2 (Homo sapiens), O95136; S1P2-expressing cell line, agonist reporter read-out; in the data active means activation above about 16%;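 further: 0% = vehicle low control and 100% = maximal reference agonist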
GALR2 agonist: GALR2 receptor agonists, primary screen, cell-based; GALR2-expressing cells, agonist activation read-out; activation, % (no concentration beside the values); 140,000 tested, 0.48% active; AID 803, 2007; in the data active means activation above about 5%, passing the limit was not always enough;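 further: 0% = vehicle buffer wells and 100% = reference agonist at full effect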
Target sequence (O43603 whole entry, looked up): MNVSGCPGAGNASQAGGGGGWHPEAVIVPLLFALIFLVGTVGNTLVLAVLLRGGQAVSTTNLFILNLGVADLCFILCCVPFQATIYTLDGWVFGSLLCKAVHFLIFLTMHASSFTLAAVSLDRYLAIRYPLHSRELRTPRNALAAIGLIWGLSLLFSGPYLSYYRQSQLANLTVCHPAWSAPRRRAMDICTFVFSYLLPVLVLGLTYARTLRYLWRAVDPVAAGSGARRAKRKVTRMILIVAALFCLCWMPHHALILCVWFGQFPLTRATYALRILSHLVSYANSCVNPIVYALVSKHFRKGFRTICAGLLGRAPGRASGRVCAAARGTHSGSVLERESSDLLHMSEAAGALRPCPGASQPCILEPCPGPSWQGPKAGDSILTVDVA
GALR2 blocker: GALR2 antagonists in receptor-expressing cells, primary screen; Galanin receptor type 2 (Homo sapiens), O43603; antagonist mode; inhibition, % at 4 µM; 140,000 tested, 0.39% active; in the data active means inhibition above about 27%;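 further: cells stimulated with galanin 1-16 at roughly its EC80; 0% = agonist challenge control and 100% = basal control without agonist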
S1P2 blocker: human S1P2 receptor antagonists, primary screen, cell-based | Sphingosine 1-phosphate receptor 2 (Homo sapiens), O95136 | cell-based S1P2 antagonist assay, inhibition at 5 uM | AID 736, 2007 | 97,000 tested, 0.21% active | inhibition, % at 5 µM; in the data active means inhibition above about 45%;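 further: CRE beta-lactamase reporter cells expressing human S1P2 stimulated with S1P; 0% = agonist at EC80 alone and 100% = agonist plus reference antagonist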
GALR2 ag confirm: GALR2 agonists, retest of hits, confirmation, cell-based. activation, % at 5.6 µM. 460 tested, 10% active. GALR2-expressing cells, agonist activation. shares compounds with GALR2 agonist; in the data active means activation above about 8.4%;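 further: 0% = buffer-only vehicle wells and 100% = full reference agonist response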
BLA act counter: activators of NFAT-driven beta-lactamase reporter, confirmation, counter-screen for GALR2 agonist project, CHO NFAT-bla cells, FRET readout; shares compounds with GALR2 agonist; beta-lactamase FRET activation; activation, % at 5.6 µM; 460 tested, 10% active; AID 865, 2007;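 active means activation above the screen-wide mean activation plus 3 SD, cut at about 8% in these data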;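 further: 0% = DMSO with PBS wells and 100% = thapsigargin positive control wells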
* hit, by the source's call; nt = no result given. Compounds with a hit are over-represented: about 1.2% of the library has one in this group of screens.

SMILES	S1P2 ag	GALR2 agonist	GALR2 blocker	S1P2 blocker	GALR2 ag confirm	BLA act counter
C=C(C)CN1CCN(c2c(CCC#N)c(C)c(C#N)c3nc4ccccc4n23)CC1	nt	12*	2	nt	3	1
COc1ccccc1-c1cc(C(F)(F)F)nc(S(=O)(=O)CCCC(=O)N2CCOCC2)n1	-3	11	4	-49	1	7
O=C(CCSCCc1ccccn1)Nc1ccc(Cl)cn1	-4	11	-6	2	-1	0
CCOC(=O)c1c(C#N)c(SCC(=O)Nc2ccc(OC)cc2)nc2c1CN(CC)CC2	-2	67*	-1	4	0	-1
COc1ccc(C2CC(c3ccccc3)=NN2c2ccc(/C=N/NC(=O)c3ccncc3)cc2)cc1 (stereo not given)	8	17*	24	22	2	1
CC(=O)OC[C@H]1O[C@@H](O/N=C/C[C@@H]2C=C[C@H](OC(C)=O)[C@@H](COC(C)=O)O2)[C@H](OC(C)=O)[C@@H](OC(C)=O)[C@@H]1OC(C)=O	nt	-1	-1	nt	nt	nt
COc1cc(OC)cc(C(=O)Nn2c(C)nc3ccccc3c2=O)c1	-8	-2	-4	23	nt	nt
CCN(CC)c1ccc2c(c1)oc(=O)c1c(Cl)cc(=O)oc12	14	20*	-2	19	6	12*
CC(C)N(C1=N/C(=C\c2ccco2)C(=O)N1c1ccccc1)C(C)C	14	9	4	-20	6	9.2*
O=C(CSC1=NCCS1)Nc1ccnc2ccccc12	nt	-2	35*	nt	nt	nt
COc1ccc(CCNC(=O)CN2CCOc3ccccc32)cc1OC	nt	18*	-3	nt	-1	-1
COc1cc(C(=O)OCCNC(=O)c2ccncc2)cc(OC)c1OC	nt	-1	-9	nt	nt	nt
NC(=O)c1cc2ccccc2oc1=NCc1ccccc1	-9	-3	11	2	nt	nt
Cc1csc(NC(=O)c2cc3c(s2)-c2ccccc2OC3)n1	-1	9	4	-6	3	6
O=S(=O)(c1cccc(C(F)(F)F)c1)N1CCN(c2ccccc2)CC1	-3	12*	-9	1	-1	-3
O=[N+]([O-])c1ccccc1N/N=C/c1c[nH]c2ccccc12	-3	-2	9	4	nt	nt
CCOC(=O)c1[nH]c2c(c1-c1ccc(OC)cc1)C(=O)CC(c1ccc(OC)c(OC)c1)C2 (stereo not given)	nt	0	-1	nt	nt	nt
C=CCN1C(=O)C(CC(=O)Nc2ccc(OC)cc2)N(Cc2ccco2)C1=S (stereo not given)	-2	16*	13	-11	-1	-2
Cc1cccc2sc(NNC(=O)c3ccc(S(=O)(=O)N4CC(C)CC(C)C4)cc3)nc12 (stereo not given)	nt	33*	8	nt	8	-3
N#Cc1c(NC(=O)c2ccccc2Cl)n(Cc2ccccc2)c2nc3ccccc3nc12	nt	8.2*	10	nt	4	7
COCCCN1CN(Cc2ccccc2)CNC1=S	nt	0	-8	nt	nt	nt
Cc1ccc(C)c(S(=O)(=O)Nc2ccc(O)cc2)c1	-2	-4	-2	12	nt	nt
O=C(Cn1c(=O)oc2cc(S(=O)(=O)N3CCCC3)ccc21)NC1CCCc2ccccc21 (stereo not given)	nt	16*	5	nt	2	-2
COc1ccc(CCn2c(=N)c(C(=O)NCc3ccco3)cc3c(=O)n4ccccc4nc32)cc1	-2	0	1	15	nt	nt
CC(C(=O)OCC(=O)c1cccc([N+](=O)[O-])c1)N1C(=O)C2C3CCC(C3)C2C1=O (stereo not given)	nt	-1	1	nt	nt	nt
SMILES	S1P2 ag	GALR2 agonist	GALR2 blocker	S1P2 blocker	GALR2 ag confirm	BLA act counter
Cc1cccc2c1-c1sc(C(=O)Nc3nccs3)cc1CO2	24*	89*	5	-12	11*	24*
Cc1ccc(S(=O)(=O)Nc2cccc3cccnc23)cc1	-4	0	8	-14	nt	nt
CC(C)OCCCNC(=S)Nc1ccc(S(N)(=O)=O)cc1	nt	-1	4	nt	nt	nt
CCOC(=O)c1cc(CC)sc1NC(=O)CC1Sc2ccc(C(F)(F)F)cc2NC1=O (stereo not given)	nt	-1	2	nt	nt	nt
O=c1c2[nH]c3ccccc3c2ncn1CCC1=CCCCC1	1	0	11	-13	nt	nt
NS(=O)(=O)c1ccc(CCNc2nc3c(-c4cccc(F)c4)nnn3c3ccccc23)cc1	nt	11*	18	nt	3	2
Cc1cc(/C=N/NC(=O)Cn2c3ccccc3c(=O)c3ccccc32)c(C)n1-c1ccccc1	4	10	-18	-9	1	0
CCS(=O)(=O)N1CCC(C(=O)NCCc2ccccc2)CC1	-1	-1	-1	8	nt	nt
CCC1(C)CC(c2nc(-c3ccc(OC)cc3)cs2)CCS1 (stereo not given)	nt	1	-9	nt	nt	nt
CC(C)Cn1c(-c2ccc(Cl)cc2)cnc1SCC(=O)N1CCOCC1	-2	21*	-1	30	-1	-1
CC(=O)c1ccc(Nc2c3c(c(C#N)c4nc5ccccc5n24)CCC3)cc1	nt	1	-3	nt	nt	nt
Nn1c(CSc2nc3ccccc3o2)nnc1CSc1nc2ccccc2o1	-3	-1	-9	0	nt	nt
COc1ccc(C(=O)NCc2ccc3c(c2)OCO3)cc1S(=O)(=O)N(C)Cc1ccccc1	nt	-1	10	nt	nt	nt
COc1ccccc1Oc1cc(-n2nc(C)cc2C)ncn1	nt	-1	-5	nt	nt	nt
COc1ccc(-c2cc(-c3ccccc3)c(C#N)c(S(C)=O)n2)cc1 (stereo not given)	10	27*	9	7	7	17*
O=S(=O)(c1ccc(N2CCN(CCO)CC2)nc1)N1CCCCC1	-1	22*	-19	-16	-1	-2
COCCCNC(=O)c1cc2c(=O)n3cccc(C)c3nc2n(C(C)C)c1=N	5	6	-6	-3	nt	nt
Cc1ccc(CNC(=O)c2ccc3nc4[nH]c5ccccc5c4nc3c2)cc1	nt	14*	5	nt	8.7*	6
CCOC(=O)c1c(CSC(=N)N)n(-c2ccc(Br)cc2)c2cc(Br)c(OC(C)=O)cc12	nt	34*	-9	nt	-4	-19
CN1CCN(CCCC(=O)c2ccc(C3CCCC3)cc2)CC1	nt	1	-10	nt	nt	nt
C=CCNC(=O)/C(C#N)=C/c1cn(-c2ccccc2)nc1-c1cccs1	nt	13*	10	nt	11*	5
Cc1cc(C)c2nc(NNC(=O)c3ccc(S(=O)(=O)N4CC(C)CC(C)C4)cc3)sc2c1 (stereo not given)	nt	44*	11	nt	14*	2
CCOC(=O)c1cnn(-c2nc3c(C)cccc3s2)c1C(F)(F)F	0	-2	5	-14	nt	nt
Cc1cc(NC(NC(=O)c2ccco2)(C(F)(F)F)C(F)(F)F)no1	-6	8	4	-14	0	-1
Cn1cnnc1SCC(=O)Nc1cc(S(=O)(=O)N2CCCCCC2)ccc1Cl	nt	-1	12	nt	nt	nt
Cn1cc(C(=O)NCc2cccs2)c(=O)c2cc(S(=O)(=O)N3CCCC3)ccc21	nt	0	-18	nt	nt	nt
COCCCNC(=O)c1cn(CC(C)C)c(=O)c2c1c1ccccc1n2C	-5	20*	-5	-5	0	-3
